Where “and” joins values, the source holds several entries; their conditions need not be identical. Equal entries are not always repeated. Inconclusive results are not listed. Entries that show only a call come without a potency. A structure can be active in one record and inactive in another. Calls of active or inactive are those of the source. Unless noted, calls follow the shape of the dose curve; as a rule, active = well fitted cell-killing curve with a large enough effect in the repeat runs; inconclusive = weak or mixed curves, or effect the other way; inactive = flat fitted curve, though single readings scatter.
Tested on: not listed separately
Assay: qHTS assay to identify small molecule antagonists of the sonic hedgehog signaling (Shh) pathway (AID 1259369; calls by dose curve; also: nearly all actives have a fitted effect of over 45% in size; also: potency is read from the fitted curve at half-maximal effect)
Settings: NIH/3T3 Gli1-Luc reporter, Shh antagonist, luminescence 24 h; series mostly up to 92.4 µM
In short: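 Stable Gli1-Luc reporter NIH/3T3 clone; quantitative HTS in stimulated mode with conditioned medium. Luminescence measured after 24hr compound treatment at 37 C.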
In the case of `ClCCOCCCl`, the Potency is reported as “inactive”. For `CN(C)C(=O)Nc1cccc(C(F)(F)F)c1`, the Potency was “inactive”. In the case of `CN(C)C(=O)C(c1ccccc1)c1ccccc1`, the Potency is reported as “inactive”. In the case of `Nc1ccc(N)cc1`, the Potency is reported as 54.7 µM (active) and 48.6 µM (active) and inactive. In the case of `O=S(=O)(O)OOS(=O)(=O)O`, the Potency is reported as “inactive”. In the case of `CC12CC1(C)C(=O)N(c1cc(Cl)cc(Cl)c1)C2=O` (stereo not given), the Potency is reported as “inactive”. With `OCCCCO` the Potency was “inactive”. In the case of `COC(=O)Nc1cccc(OC(=O)Nc2cccc(C)c2)c1`, the Potency is reported as “inactive”. With `N#Cc1cccc(C#N)c1` the Potency was “inactive”. With `Nc1cc(Cl)cc(Cl)c1` the Potency was “inactive”. With `CC(C)c1cccc(C(C)C)c1O` the Potency was “inactive”. In the case of `COP(=S)(OC)Oc1ccc(SC)c(C)c1`, the Potency is reported as “inactive”. With `O=C(O)c1cc(Oc2ccc(C(F)(F)F)cc2Cl)ccc1[N+](=O)[O-]` the Potency was “inactive”. In the case of `CSc1nnc(C(C)(C)C)c(=O)n1N`, the Potency is reported as “inactive”. For `COc1cc(-c2ccc(N)c(OC)c2)ccc1N`, the Potency was 6.78 µM (active) and 8.24 µM (active). In the case of `O=C/C=C/c1ccccc1`, the Potency is reported as “inactive”. For `CCCCCCCCCCCCCCCCCC(=O)O`, the Potency was 17.1 µM (active) and inactive. In the case of `CC(=O)/C=C/c1ccccc1`, the Potency is reported as “inactive”. With `Cc1ccccc1N` the Potency was “inactive”. In the case of `CN1C(=O)CCS(=O)(=O)C1c1ccc(Cl)cc1` (stereo not given), the Potency is reported as “inactive”. In the case of `Cl[C@H]1OCCO[C@@H]1Cl`, the Potency is reported as “inactive”. With `C[C@H]1C(=O)O[C@@H]2CCN3CC=C(COC(=O)[C@](C)(O)[C@]1(C)O)[C@H]23` the Potency was “inactive”. In the case of `[N-]=[N+]=CC(=O)OC[C@H](N)C(=O)O`, the Potency is reported as “inactive”. In the case of `Cc1ccc(N=C=O)cc1N=C=O`, the Potency is reported as “inactive”. In the case of `COC(C)(C)CCCC(C)C/C=C/C(C)=C/C(=O)OC(C)C` (stereo not given), the Potency is reported as “inactive”. With `CCOP(=S)(OCC)Oc1ccc([N+](=O)[O-])cc1` the Potency was “inactive”. In the case of `c1ccc2c(c1)CCCC2`, the Potency is reported as “inactive”. In the case of `CNC(=O)Oc1cccc2ccccc12`, the Potency is reported as 12.1 µM (active) and 9.44 µM (active). For `Cc1ccc(N)cc1`, the Potency was “inactive”. With `CN(C)NC(=O)CCC(=O)O` the Potency was “inactive”. For `O=[N+]([O-])c1cc([As](=O)(O)O)ccc1O`, the Potency was “inactive”.

Target: Estrogen receptor beta (Homo sapiens) (UniProt Q92731)
Sequence (Q92731 whole entry, looked up): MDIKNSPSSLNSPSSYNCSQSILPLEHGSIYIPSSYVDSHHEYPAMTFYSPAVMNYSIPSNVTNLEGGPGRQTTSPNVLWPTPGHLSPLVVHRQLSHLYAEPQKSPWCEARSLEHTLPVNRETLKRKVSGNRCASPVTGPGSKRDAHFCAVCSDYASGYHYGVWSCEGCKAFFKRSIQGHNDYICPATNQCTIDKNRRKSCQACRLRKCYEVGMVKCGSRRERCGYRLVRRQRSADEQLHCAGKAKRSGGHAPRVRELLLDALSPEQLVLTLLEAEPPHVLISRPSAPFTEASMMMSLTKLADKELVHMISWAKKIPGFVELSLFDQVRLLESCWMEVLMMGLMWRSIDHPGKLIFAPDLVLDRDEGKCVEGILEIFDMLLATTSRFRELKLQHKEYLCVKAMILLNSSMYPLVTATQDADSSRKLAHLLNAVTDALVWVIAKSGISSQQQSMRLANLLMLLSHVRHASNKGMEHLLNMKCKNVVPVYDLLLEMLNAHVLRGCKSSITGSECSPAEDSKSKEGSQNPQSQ
Assay: qHTS assay to identify small molecule agonists of the estrogen receptor beta (ER-beta) signaling pathway (AID 1259377; active = well fitted activation curve with a large enough effect in the signal ratio in the repeat runs, not every such curve was filed as active; the % refers to the signal ratio)
Settings: ER-beta-UAS-bla HEK293T, beta-lactamase FRET ratio, 16 h; series mostly up to 92.4 µM
In short: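 Read-out: beta-lactamase FRET fluorescence. Cell line: ER-beta-UAS-bla HEK293T in 2% charcoal-stripped FBS. Exposure: 16 hr at 37C. Substrate step: 2 h at room temperature.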
With `ClCCOCCCl` the Potency was “inactive”. In the case of `CN(C)C(=O)Nc1cccc(C(F)(F)F)c1`, the Potency is reported as “inactive”. For `CN(C)C(=O)C(c1ccccc1)c1ccccc1`, the Potency was “inactive”. In the case of `Nc1ccc(N)cc1`, the Potency is reported as “inactive”. For `O=S(=O)(O)OOS(=O)(=O)O`, the Potency was “inactive”. With `CC12CC1(C)C(=O)N(c1cc(Cl)cc(Cl)c1)C2=O` (stereo not given) the Potency was “inactive”. For `COC(=O)Nc1cccc(OC(=O)Nc2cccc(C)c2)c1`, the Potency was “inactive”. For `N#Cc1cccc(C#N)c1`, the Potency was “inactive”. For `Nc1cc(Cl)cc(Cl)c1`, the Potency was “inactive”. With `CC(C)c1cccc(C(C)C)c1O` the Potency was “inactive”. With `COP(=S)(OC)Oc1ccc(SC)c(C)c1` the Potency was “inactive”. In the case of `O=C(O)c1cc(Oc2ccc(C(F)(F)F)cc2Cl)ccc1[N+](=O)[O-]`, the Potency is reported as “inactive”. For `CSc1nnc(C(C)(C)C)c(=O)n1N`, the Potency was “inactive”. For `CC(=O)/C=C/c1ccccc1`, the Potency was “inactive”. In the case of `CN1C(=O)CCS(=O)(=O)C1c1ccc(Cl)cc1` (stereo not given), the Potency is reported as “inactive”. For `COC(C)(C)CCCC(C)C/C=C/C(C)=C/C(=O)OC(C)C` (stereo not given), the Potency was “inactive”. In the case of `c1ccc2c(c1)CCCC2`, the Potency is reported as “inactive”. For `CN(C)NC(=O)CCC(=O)O`, the Potency was “inactive”. For `O=[N+]([O-])c1cc([As](=O)(O)O)ccc1O`, the Potency was “inactive”.

Target: Estrogen receptor beta (Homo sapiens) (UniProt Q92731)
Assay: qHTS assay to identify small molecule antagonists of the estrogen receptor beta (ER-beta) signaling pathway (AID 1259378; active = well fitted inhibition curve with a large enough effect in the signal ratio in the repeat runs, not every such curve was filed as active; the % refers to the signal ratio)
Settings: ER-beta-UAS-bla HEK293T, beta-lactamase FRET ratio, 16 h; series mostly up to 92.4 µM
In short: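 ER-beta-UAS-bla HEK293T (GripTite) cells in 2% charcoal-stripped FBS medium were preincubated 6 hr at 37C, dosed with compound, then stimulated with 1 nM E2 (final) for 16 hr; beta-lactamase reporter read by B/G FRET fluorescence after 2 hr substrate loading.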
With `ClCCOCCCl` the outcome was “inactive”. With `CN(C)C(=O)Nc1cccc(C(F)(F)F)c1` the outcome was “inactive”. In the case of `CN(C)C(=O)C(c1ccccc1)c1ccccc1`, the outcome is reported as “inactive”. With `Nc1ccc(N)cc1` the outcome was “inactive”. For `O=S(=O)(O)OOS(=O)(=O)O`, the outcome was “inactive”. In the case of `CC12CC1(C)C(=O)N(c1cc(Cl)cc(Cl)c1)C2=O` (stereo not given), the outcome is reported as “inactive”. With `COC(=O)Nc1cccc(OC(=O)Nc2cccc(C)c2)c1` the outcome was “inactive”. For `N#Cc1cccc(C#N)c1`, the outcome was “inactive”. For `Nc1cc(Cl)cc(Cl)c1`, the outcome was “inactive”. For `CC(C)c1cccc(C(C)C)c1O`, the outcome was “inactive”. With `COP(=S)(OC)Oc1ccc(SC)c(C)c1` the outcome was “inactive”. In the case of `O=C(O)c1cc(Oc2ccc(C(F)(F)F)cc2Cl)ccc1[N+](=O)[O-]`, the outcome is reported as “inactive”. For `CSc1nnc(C(C)(C)C)c(=O)n1N`, the outcome was “inactive”. In the case of `CC(=O)/C=C/c1ccccc1`, the outcome is reported as “inactive”. For `CN1C(=O)CCS(=O)(=O)C1c1ccc(Cl)cc1` (stereo not given), the outcome was “inactive”. For `COC(C)(C)CCCC(C)C/C=C/C(C)=C/C(=O)OC(C)C` (stereo not given), the outcome was “inactive”. For `c1ccc2c(c1)CCCC2`, the outcome was “inactive”. For `CN(C)NC(=O)CCC(=O)O`, the outcome was “inactive”. In the case of `O=[N+]([O-])c1cc([As](=O)(O)O)ccc1O`, the outcome is reported as “inactive”.

Tested on: not listed separately
Assay: qHTS assay to identify small molecule agonists of the androgen receptor (AR) signaling pathway in the presence of an antagonist - cell viability counter screen (AID 1259379); also: nearly all actives have a fitted effect of over 25% in size; also: potency is read from the fitted curve at half-maximal effect
Settings: MDA-kb2 viability, CellTiter-Fluor, 16 h; series mostly up to 92.4 µM
In short: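 Nilutamide-containing (3.0uM final) MDA-kb2 cultures, 3,000 cells/well, were treated with compounds across 15 concentrations. After 16 hr at 37C with no CO2, cell viability was determined by CellTiter-Fluor fluorescence in the luciferase assay wells.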
With `ClCCOCCCl` the Potency was “inactive”. For `CN(C)C(=O)Nc1cccc(C(F)(F)F)c1`, the Potency was “inactive”. In the case of `CN(C)C(=O)C(c1ccccc1)c1ccccc1`, the Potency is reported as “inactive”. For `Nc1ccc(N)cc1`, the Potency was “inactive”. For `O=S(=O)(O)OOS(=O)(=O)O`, the Potency was “inactive”. For `CC12CC1(C)C(=O)N(c1cc(Cl)cc(Cl)c1)C2=O` (stereo not given), the Potency was “inactive”. For `OCCCCO`, the Potency was “inactive”. In the case of `COC(=O)Nc1cccc(OC(=O)Nc2cccc(C)c2)c1`, the Potency is reported as “inactive”. With `N#Cc1cccc(C#N)c1` the Potency was “inactive”. With `Nc1cc(Cl)cc(Cl)c1` the Potency was “inactive”. With `CC(C)c1cccc(C(C)C)c1O` the Potency was “inactive”. With `COP(=S)(OC)Oc1ccc(SC)c(C)c1` the Potency was “inactive”. With `O=C(O)c1cc(Oc2ccc(C(F)(F)F)cc2Cl)ccc1[N+](=O)[O-]` the Potency was “inactive”. In the case of `CSc1nnc(C(C)(C)C)c(=O)n1N`, the Potency is reported as “inactive”. In the case of `COc1cc(-c2ccc(N)c(OC)c2)ccc1N`, the Potency is reported as “inactive and 52 µM (active)”. With `O=C/C=C/c1ccccc1` the Potency was “inactive”. With `CCCCCCCCCCCCCCCCCC(=O)O` the Potency was “inactive”. With `CC(=O)/C=C/c1ccccc1` the Potency was “inactive”. With `Cc1ccccc1N` the Potency was “inactive”. With `CN1C(=O)CCS(=O)(=O)C1c1ccc(Cl)cc1` (stereo not given) the Potency was “inactive”. In the case of `Cl[C@H]1OCCO[C@@H]1Cl`, the Potency is reported as “inactive”. With `C[C@H]1C(=O)O[C@@H]2CCN3CC=C(COC(=O)[C@](C)(O)[C@]1(C)O)[C@H]23` the Potency was “inactive”. With `[N-]=[N+]=CC(=O)OC[C@H](N)C(=O)O` the Potency was “inactive”. For `Cc1ccc(N=C=O)cc1N=C=O`, the Potency was “inactive”. In the case of `COC(C)(C)CCCC(C)C/C=C/C(C)=C/C(=O)OC(C)C` (stereo not given), the Potency is reported as “inactive”. With `CCOP(=S)(OCC)Oc1ccc([N+](=O)[O-])cc1` the Potency was “inactive”. In the case of `c1ccc2c(c1)CCCC2`, the Potency is reported as “inactive”. With `CNC(=O)Oc1cccc2ccccc12` the Potency was “inactive”. With `Cc1ccc(N)cc1` the Potency was “inactive”. For `CN(C)NC(=O)CCC(=O)O`, the Potency was “inactive”. With `O=[N+]([O-])c1cc([As](=O)(O)O)ccc1O` the Potency was “inactive”.

— PubChem BioAssay (Tox21)
